Consider 34 compounds from PubChem BioAssay (EPA / NIEHS).

SMILES strings stand for the structures. Records with an inconclusive call do not appear. The source made the active and inactive calls. How the source made its calls: active means hit-call score of the fitted dose curve at least 0.9, where 1 is the maximum; inconclusive means response in the unintended direction; inactive means score below 0.9.

Assay [1] deals with Cellular tumor antigen p53 (Homo sapiens) (UniProt P04637). Put plainly: TOX21_p53_BLA_p2_ratio: Tox21 HCT-116 p53 Agonism Beta-lactamase Assay, Ratio, Phase 2 (AID 2283592). In short, it runs like this: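 Ratio endpoint: beta-lactamase cleavage of CCF4-AM, blue (460 nm) over green (530 nm). HCT116 reporter line; 16 h treatment, 37C; substrate 2 h RT.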
For assay [2] the target is unchanged. Put plainly: TOX21_p53_BLA_p5_ratio: Tox21 HCT-116 p53 Agonism Beta-lactamase Assay, Ratio, Phase 5 (AID 2283599). In short, it runs like this: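 HCT-116 p53-bla cells (4000/well) plated 5 h, dosed with compound (217-fold DMSO dilution) for 16 h at 37 C; CCF4-AM substrate 2 h at room temperature. Activity is the 460/530 nm emission ratio (405 nm excitation), fitted in gain-of-signal direction versus DMSO.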

Assay [3] in a line: TOX21_p53_BLA_p5_viability: Viability Assessment in the Tox21 HCT-116 p53 Agonism Beta-lactamase Assay, Phase 5 (AID 2283600). In short, it runs like this:
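Luciferase-coupled ATP quantitation of cells treated for 16 h (37C, 5% CO2) with test chemicals delivered in DMSO via a 217-fold dilution; 4000 cells/well; reagent incubated 30 min at room temperature before luminescence reading.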

Assay [4] can be described thus: TOX21_p53_BLA_p4_viability: Viability Assessment in the Tox21 HCT-116 p53 Agonism Beta-lactamase Assay, Phase 4 (AID 2283597).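 Further: hits lower the luminescence signal meaning cytotoxicity.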 The procedure, abridged: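 Cytotoxicity was inferred from loss of CellTiter-Glo luminescence. HCT116 cells had been dosed with compounds after 5 h plating, incubated 16 h at 37C and 5% CO2, and exposed to the CCF4-AM substrate for 2 h.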
For assay [5], the target named is Cellular tumor antigen p53 (Homo sapiens) (UniProt P04637). The experiment in a line: TOX21_p53_BLA_p4_ratio: Tox21 HCT-116 p53 Agonism Beta-lactamase Assay, Ratio, Phase 4 (AID 2283601). The procedure, abridged: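 HCT-116 p53 beta-lactamase reporter cells (4000/well) preincubated 5 h, then compound (217-fold dilution of DMSO stock) for 16 h at 37C. CCF4-AM substrate added 2 h at room temperature; 460/530 nm emission ratio fitted upward versus DMSO.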

Chain of Cellular tumor antigen p53 (Homo sapiens) (P04637 whole entry, looked up): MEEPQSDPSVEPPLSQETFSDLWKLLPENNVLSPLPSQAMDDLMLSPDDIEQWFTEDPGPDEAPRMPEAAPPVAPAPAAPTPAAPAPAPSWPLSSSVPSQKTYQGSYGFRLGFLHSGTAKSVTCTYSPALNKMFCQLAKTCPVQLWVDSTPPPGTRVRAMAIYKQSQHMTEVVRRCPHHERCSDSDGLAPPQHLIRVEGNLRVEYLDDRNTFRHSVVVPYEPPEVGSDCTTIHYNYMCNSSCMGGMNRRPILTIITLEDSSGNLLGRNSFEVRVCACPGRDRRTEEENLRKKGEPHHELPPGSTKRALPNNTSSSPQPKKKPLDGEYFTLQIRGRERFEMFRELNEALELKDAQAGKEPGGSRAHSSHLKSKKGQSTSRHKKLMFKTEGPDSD

Consider `CCCCCCCCCCCCCCCCBr`, for which the result in assay [1] and in assay [2] was inactive.
For `C1CCc2nnnn2CC1`, the outcome in assay [1], in assay [2] and in assay [3] was inactive.
Regarding `O=C1CC[C@H](C(=O)N2CCCCC2)N1`, the result in assay [1], in assay [4], in assay [3] and in assay [5] was inactive.
For `CO[C@H]1/C=C/O[C@@]2(C)Oc3c(C)c(O)c4c(O)c(c5c(nc6cc(C)ccn65)c4c3C2=O)NC(=O)/C(C)=C\C=C\[C@H](C)[C@H](O)[C@@H](C)[C@@H](O)[C@@H](C)[C@H](OC(C)=O)[C@@H]1C`, the outcome in assay [1], in assay [4] and in assay [5] was inactive.
As for `CC(COc1ccccc1)NN` (configuration not stated), the outcome in assay [1], in assay [4] and in assay [5] was inactive.
Regarding `O=C(O)c1ccc(O)cc1O`, the outcome in assay [1], in assay [4], in assay [2] and in assay [5] was inactive.
As to `Cc1ccc(/C(=C\CN2CCCC2)c2ccccn2)cc1`, the result in assay [1], in assay [4], in assay [3] and in assay [5] was inactive.
On to `COc1ccc(-c2nc3ccc(C4=NNC(=O)CC4C)cc3[nH]2)cc1` (configuration not stated), for which the AC50 is 17.1 µM (active) in assay [1] and 16.3 µM (active) in assay [2]. Further, the compound was called inactive in assay [3].
Take `CC(CO)CO`: the result in assay [1], in assay [4] and in assay [5] was inactive.
In the case of `NC(=O)c1cn(Cc2c(F)cccc2F)nn1`, the outcome in assay [1], in assay [4], in assay [3] and in assay [5] was inactive.
Turning to `O=C(C(=O)c1ccc(Br)cc1)c1ccc(Br)cc1`, the outcome in assay [1] and in assay [2] was inactive.
On to `CC/C=C(\C(=O)N[C@@H]1C(=O)N2C(C(=O)OCOC(=O)C(C)(C)C)=C(COC(N)=O)CS[C@H]12)c1csc(N)n1`, for which the outcome in assay [1], in assay [4], in assay [3] and in assay [5] was inactive.
With `Cc1ccco1`, the outcome in assay [1] and in assay [2] was inactive.
For the compound `Cc1cc(C)cc([N+](=O)[O-])c1`, the outcome in assay [1], in assay [4], in assay [3] and in assay [5] was inactive.
In the case of `CCOC(=O)CC(=O)C(=O)OCC`, the outcome in assay [1], in assay [4] and in assay [5] was inactive.
Take `O=C(OC1C[C@@H]2CC3C[C@H](C1)N2CC3=O)c1c[nH]c2ccccc12` (some centres not stated): the outcome in assay [1], in assay [4] and in assay [3] was inactive.
On to `OCCOc1ccc(OCCO)cc1`, for which the result in assay [1], in assay [4], in assay [3] and in assay [5] was inactive.
With `COc1ccc2cc([C@H](C)CO)ccc2c1`, the result in assay [1], in assay [2], in assay [3] and in assay [5] was inactive.
For the compound `CO[C@]1(NC(=O)CSC(F)F)C(=O)N2C(C(=O)O)=C(CSc3nnnn3CCO)CO[C@H]21`, the result in assay [1] and in assay [2] was inactive.
Consider `Cc1cccc(C(=O)O)c1[N+](=O)[O-]`, for which the result in assay [1] and in assay [2] was inactive.
Turning to `C1COCCO1`, the outcome in assay [1], in assay [2] and in assay [3] was inactive.
On to `Brc1cc2ccccc2c2ccccc12`, for which the result in assay [1], in assay [4], in assay [2] and in assay [5] was inactive.
Turning to `CC1(C)O[C@@H]2C[C@H]3[C@@H]4CCC5=CC(=O)C=C[C@]5(C)[C@H]4[C@@H](O)C[C@]3(C)[C@]2(C(=O)CO)O1`, the outcome in assay [1], in assay [2] and in assay [3] was inactive.
Take `CCCN(CC)C(CC)C(=O)Nc1c(C)cccc1C` (configuration not stated): the result in assay [1], in assay [2] and in assay [3] was inactive.
`Nc1ccc2cc(S(=O)(=O)O)ccc2c1`: the outcome in assay [1], in assay [4], in assay [2] and in assay [5] was inactive.
`CCCCCCCCCCCCCCCCOP(=O)([O-])OCC[N+](C)(C)C`: the outcome in assay [1] and in assay [2] was inactive.
Regarding `CN(C)CC[C@@H](c1ccc(Cl)cc1)c1ccccn1`, the outcome in assay [1], in assay [4] and in assay [5] was inactive.
With `CCn1ccnc1CC1COc2ccccc2O1` (configuration not stated), the result in assay [1], in assay [4], in assay [2] and in assay [5] was inactive.
Consider `C=CCCCC`, for which the outcome in assay [1], in assay [4] and in assay [5] was inactive.
As for `C[C@@H](O)[C@H]1C(=O)N2C(C(=O)O)=C([C@H]3CCCO3)S[C@H]12`, the outcome in assay [1], in assay [3] and in assay [5] was inactive.
For the compound `O=C(O)c1cc2cc(Cc3cccnc3)ccc2o1`, the result in assay [1], in assay [3] and in assay [5] was inactive.
In the case of `CCCCCCCCCCCCCCCCN(C)C`, the outcome in assay [1], in assay [3] and in assay [5] was inactive.
`CCCN(CCC)C(=O)C(CCC(=O)O)NC(=O)c1ccccc1` (configuration not stated): the result in assay [1], in assay [3] and in assay [5] was inactive.
Take `O=C(CS(=O)Cc1ccco1)NC/C=C\COc1cc(CN2CCCCC2)ccn1` (configuration not stated): the result in assay [1], in assay [2] and in assay [5] was inactive.

A word on the AC50: it is the concentration giving half of the maximal activity seen.
